Among the data in PubChem BioAssay (NCATS) are outcome, Potency and max response values, retold here.

Inconclusive results are not listed. Unmarked numbers belong to inactive results. Calls of active or inactive are those of the source. The call rests on the fitted dose curve; in most records, active means well fitted curve in the direction sought with a large enough effect; inconclusive means small, poorly fitted or top-dose-only effect, or another doubt; inactive means no such curve, though single readings can be large; an effect the other way counts as inactive or inconclusive. Where a SMILES comes first, the peptide text is derived from it. [ ]: non-standard residue; d: D form. pGlu = O=C1CC[C@@H](C(=O)O)N1; Thz = O=C(O)[C@@H]1CSCN1

The subject of assay [1] is NIH3T3. Nature of the assay: Cytotoxic Profiling of Annotated Libraries Using Quantitative High-Throughput Screening (AID 1296008). Further: nearly all actives have a fitted effect of over 60% in size. Particulars: Five cell lines viability, CellTiter-Glo ATP luminescence, 48-72 h; max response: active compounds read low. A digest of the protocol:
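Cytotoxicity was measured as CellTiter-Glo ATP luminescence, read after 10 min at room temperature. Compound treatment of the cells lasted 48 or 72 hr at 37 degrees Celsius in a qHTS format.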
For orientation: ATP-based viability assays read luminescence as a measure of living cells.

Assay [2] concerns NIH3T3. Briefly: qHTS assay to identify novel small-molecules to repurpose for Merkel cell carcinoma treatment (AID 1296009). Further: nearly all actives have a fitted effect of over 60% in size. Particulars: MCC and control cell lines, CellTiter-Glo viability, 72 h; at 44.8 µM (top of the series) unless noted. A digest of the protocol: (§1)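 Cell viability, measured as CellTiter-Glo luminescence, was normalized between DMSO and no-cell wells. The cells had been exposed to 8- or 11-point compound dilutions for 72 hr at 37 degree celsius.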
On the technique in general: qHTS replaces the single test concentration by a dilution series.

The subject of a further assay is C33A. Nature of the assay: Primary qHTS to identify gynecologic anti-cancer compounds using libraries of approved drugs and bioactive compounds (AID 1345084). Further: nearly all actives have a fitted effect of over 55% in size. Particulars: Gynecologic cancer cell panel viability, ATPlite luminescence, 48 h; series mostly up to 57.5 µM. A digest of the protocol:
(§2)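 Luminescence from the ATPlite ATP-monitoring reagent indicates viable cell number; lower signal means cytotoxicity. Cells received compound 16 h after seeding and were exposed for 48 h across five concentrations.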

For another assay, the system named is CAOV3. The assay is described as above. Particulars: Gynecologic cancer cell panel viability, ATPlite luminescence, 48 h; series mostly up to 57.5 µM. Summed up:
as §2

For another assay, the system named is CASKI. The description is as above. The note with it: Gynecologic cancer cell panel viability, ATPlite luminescence, 48 h; series mostly up to 57.5 µM. A digest of the protocol: as §2
In the next assay the test system is Es-2. Described as above. The note with it: Gynecologic cancer cell panel viability, ATPlite luminescence, 48 h; series mostly up to 57.5 µM. Summed up: as §2
The next assay relates to HeLa. Described as above. The note with it: Gynecologic cancer cell panel viability, ATPlite luminescence, 48 h; series mostly up to 57.5 µM. A digest of the protocol: as §2
In the next assay the test system is Hek293T. The assay is described as above. The note with it: Gynecologic cancer cell panel viability, ATPlite luminescence, 48 h, control line for the selectivity index; series mostly up to 57.5 µM. Summed up: as §2
The next assay relates to JEG-3. The description is as above. Particulars: Gynecologic cancer cell panel viability, ATPlite luminescence, 48 h; series mostly up to 57.5 µM. Summed up: as §2
In another assay the test system is OV90. The assay is described as above. Particulars: Gynecologic cancer cell panel viability, ATPlite luminescence, 48 h; series mostly up to 57.5 µM. Summed up:
as §2

The next assay relates to PA-1. The description is as above. Particulars: Gynecologic cancer cell panel viability, ATPlite luminescence, 48 h; series mostly up to 57.5 µM. Summed up:
as §2

A further assay has as its system SKOV3. The assay is described as above. The note with it: Gynecologic cancer cell panel viability, ATPlite luminescence, 48 h; series mostly up to 57.5 µM. A digest of the protocol:
as §2

A further assay relates to MCC-13. Nature of the assay: qHTS assay to identify novel small-molecules to repurpose for Merkel cell carcinoma treatment (AID 1296009). Further: nearly all actives have a fitted effect of over 60% in size. Particulars: MCC and control cell lines, CellTiter-Glo viability, 72 h; series mostly up to 46 µM. A digest of the protocol:
as §1

A further assay relates to MKL-1. Described as above. The note with it: MCC and control cell lines, CellTiter-Glo viability, 72 h; series mostly up to 46 µM. A digest of the protocol:
as §1

Another assay relates to MKL-2. The assay is described as above. The note with it: MCC and control cell lines, CellTiter-Glo viability, 72 h; series mostly up to 46 µM. Summed up:
as §1

Another assay deals with UISO. The description is as above. The note with it: MCC and control cell lines, CellTiter-Glo viability, 72 h; series mostly up to 46 µM. A digest of the protocol: as §1
For the next assay, the system named is WaGa. Described as above. The note with it: MCC and control cell lines, CellTiter-Glo viability, 72 h; series mostly up to 46 µM. A digest of the protocol:
as §1

Another assay concerns HACAT. The description is as above. The note with it: MCC and control cell lines, CellTiter-Glo viability, 72 h; at 44.8 µM (top of the series) unless noted. Summed up:
as §1

In another assay the test system is MCC-26. The description is as above. The note with it: MCC and control cell lines, CellTiter-Glo viability, 72 h; series mostly up to 46 µM. Summed up:
as §1
On the % scale 0 is the no-effect control and ±100 the full control effect; potency means the concentration at half of the fitted maximal effect.

Consider `O=C1CC[C@@H](C(=O)N2CSC[C@H]2C(=O)O)N1` ([pGlu]-[Thz]-OH), for which the call in the assay with NIH3T3 [1] and in the assay with NIH3T3 [2] was inactive. The Potency result in the assay with C33A, with CAOV3, in the assay with CASKI, in the assay on Es-2, in the assay with HeLa and in the assay on Hek293T was “inactive” each time. Besides, the Potency entry in the assay with JEG-3, in the assay with OV90, with PA-1 and in the assay on SKOV3 was “inactive” in each case.

`CN1[C@@H]2CC[C@H]1CC(OC(=O)C(CO)c1ccccc1)C2` (some centres not stated): the max response in the assay with NIH3T3 [1] is 3.27%. Besides, the Potency result in the assay on C33A, in the assay with CAOV3, with CASKI, in the assay with Es-2, with HeLa and in the assay with Hek293T was “inactive” throughout. For the same compound, the Potency result in the assay on JEG-3, in the assay with OV90, with PA-1 and in the assay with SKOV3 was “inactive” each time.

For `O=[N+]([O-])c1ccc(CNc2nc(NCc3cccc(C(F)(F)F)c3)nc3nc[nH]c23)cc1`, the call in the assay on NIH3T3 [1] and in the assay with NIH3T3 [2] was inactive. The Potency result with C33A, in the assay with CASKI, with Es-2, in the assay on HeLa, with Hek293T and in the assay on JEG-3 was “inactive” in each case. For the same compound, the Potency entry in the assay with PA-1 and with SKOV3 was “inactive” in each case.

On to `CCN(CC)CCCCNc1ncc2cc(-c3c(Cl)cccc3Cl)c(NC(=O)NC(C)(C)C)nc2n1`, for which the Potency is 1.16 µM (active) with NIH3T3 [1], 7.94 µM (active) in the assay with OV90 and 0.631 µM (active) in the assay on PA-1. For the same compound, in the assay with JEG-3, the Potency entry was “inactive”.

`O=C(Nc1ccc2c(c1)CCN(Cc1ncn[nH]1)C2)c1ccccc1-c1ccc(C(F)(F)F)cc1`: the Potency entry in the assay on CASKI, with Es-2, in the assay on HeLa, in the assay with Hek293T, with JEG-3 and with OV90 was “inactive” each time. Moreover, the Potency result in the assay on PA-1 is “inactive”.

As for `O=c1cc(-c2ccccc2)oc2ccccc12`, the Potency entry in the assay with MCC-13 and in the assay with MKL-1 was “inactive” in each case. The values for the Potency in the assay on HeLa and in the assay with SKOV3 were 15.8 µM (active) and 31.6 µM (active), respectively.

In the case of `S=c1[nH]c2ccccc2s1`, the Potency entry with C33A, in the assay with CASKI, with Es-2, in the assay on HeLa, in the assay with Hek293T and in the assay on JEG-3 was “inactive” in each case. Besides, the Potency entry in the assay with OV90 and in the assay on PA-1 was “inactive” in each case.

As for `COC(=O)C1=C(C)NC(C)=C(C(=O)OC)C1c1cccc(NC(=O)NCCCN2CCC(c3cccc(OC)c3)CC2)c1`, the Potency entry in the assay with C33A, in the assay on Es-2, in the assay with HeLa and in the assay on Hek293T was “inactive” throughout. For the same compound, the Potency in the assay with CAOV3 was 22.4 µM (active).

As for `O=C(O)CC1CC(c2ccccc2)=NO1` (configuration not stated), in the assay on NIH3T3 [1], the max response is -6.76%. Moreover, the Potency result in the assay with C33A, in the assay on CAOV3, with CASKI, in the assay on Es-2, with HeLa and in the assay with Hek293T was “inactive” throughout. Moreover, the Potency result with JEG-3, with OV90, with PA-1 and with SKOV3 was “inactive” in each case.

For the compound `O=C(O)/C=C\C(=O)O`, the Potency entry in the assay with MCC-13, in the assay on MKL-1, with MKL-2, in the assay on UISO, in the assay on WaGa and with C33A was “inactive” each time. For the same compound, the Potency result in the assay with CAOV3, in the assay on CASKI, with Es-2, with HeLa, in the assay on Hek293T and with JEG-3 was “inactive” in each case. Further, the Potency result in the assay with OV90, with PA-1 and in the assay with SKOV3 was “inactive” in each case.

Take `Clc1ccccc1-c1nc(-c2ccncc2)no1`: the compound was classed as inactive in the assay on HACAT. The Potency result in the assay with MCC-13, in the assay with MCC-26, in the assay with MKL-1, with MKL-2, in the assay with UISO and with WaGa was “inactive” each time. The Potency result with C33A was “inactive”. In addition, the figures for the Potency in the assay with HeLa and with SKOV3 were 28.2 µM (active) and 22.4 µM (active), respectively.

With `Oc1c(Br)cc(Br)c2cccnc12`, the Potency entry in the assay on MCC-13, with MCC-26, with C33A, with CASKI, in the assay on HeLa and in the assay with JEG-3 was “inactive” throughout. Besides, the Potency was 11.9 µM (active) in the assay with MKL-1, 4.22 µM (active) in the assay on MKL-2, 7.5 µM (active) in the assay on UISO and 11.9 µM (active) in the assay on WaGa.
